Assay [1] is described as follows: A CellTox Green Cytotoxicity Assay to monitor cytotoxicity in HepG2 cells - 16 hour (AID 1224876). Note: nearly all actives have a fitted effect of over 45% in size. The procedure, abridged: (§1)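 Nonlytic assay: viable cells exclude the dye, so fluorescence scales with cell death. HepG2 at 600 cells/well, compounds added after 5 h, signal read across 40 h.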
Assay [2] is described as follows: A CellTox Green Cytotoxicity Assay to monitor cytotoxicity in HepG2 cells - 24 hour (AID 1224878). Note: nearly all actives have a fitted effect of over 45% in size. The procedure, abridged:
as §1

A short description of assay [3]: A CellTox Green Cytotoxicity Assay to monitor cytotoxicity in HepG2 cells - 40 hour (AID 1224879). Note: nearly all actives have a fitted effect of over 40% in size. The procedure, abridged:
as §1

Assay [4] in a line: qHTS RealTime-Glo MT Cell Viability Assay in HEK293 cells - 0 hour (AID 1224880). Note: nearly all actives have a fitted effect of over 45% in size. Note: potency is the fitted concentration of half-maximal effect. The procedure, abridged:
(§2)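 Tox21 screen in HEK293 using RealTime-Glo MT chemistry, with cells and reagent co-dispensed. Luminescence proportional to viable cell number was captured at intervals during 40 h compound exposure at 37 C.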

Assay [5] is described as follows: A CellTox Green Cytotoxicity Assay to monitor cytotoxicity in HEK293 cells - 32 hour (AID 1224881). Note: nearly all actives have a fitted effect of over 40% in size. The method in brief: (§3)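 Seeding of HEK293 cells together with cytotoxicity dye preceded a 5 h incubation at 37 C/5% CO2. Test compounds in DMSO were then added and fluorescence monitored across 40 h.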
The nature of assay [6]: A CellTox Green Cytotoxicity Assay to monitor cytotoxicity in HepG2 cells - 0 hour (AID 1224882). Note: nearly all actives have a fitted effect of over 35% in size. The procedure, abridged: as §1
The nature of assay [7]: A CellTox Green Cytotoxicity Assay to monitor cytotoxicity in HepG2 cells - 32 hour (AID 1224883). Note: nearly all actives have a fitted effect of over 50% in size. The procedure, abridged: as §1
Assay [8] can be described thus: A CellTox Green Cytotoxicity Assay to monitor cytotoxicity in HEK293 cells - 8 hour (AID 1224884). Note: nearly all actives have a fitted effect of over 35% in size. The procedure, abridged: as §3
Assay [9] can be described thus: qHTS RealTime-Glo MT Cell Viability Assay in HepG2 cells - 16 hour (AID 1224885). Note: nearly all actives have a fitted effect of over 50% in size. The method in brief:
(§4)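 Cells + NanoLuc/prosubstrate dispensed (600 cells/well) → 5 h at 37 C/5% CO2 → compounds in DMSO transferred → 40 h incubation at 37 C, luminescence read at 0, 8, 16, 24, 32, 40 h.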

Assay [10] in a line: qHTS RealTime-Glo MT Cell Viability Assay in HEK293 cells - 24 hour (AID 1224886). Note: top concentration of the series differs between compounds; nearly all actives have a fitted effect of over 50% in size. The procedure, abridged: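 Tox21 10K qHTS, HEK293, 600 cells/well, RealTime-Glo reagent co-dispensed with cells; 5 h preincubation, compound by pintool, 37 C, luminescence at 0–40 h.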
Assay [11] in a line: qHTS RealTime-Glo MT Cell Viability Assay in HEK293 cells - 8 hour (AID 1224887). Note: top concentration of the series differs between compounds; nearly all actives have a fitted effect of over 50% in size. The procedure, abridged:
as §2

Assay [12] is described as follows: A CellTox Green Cytotoxicity Assay to monitor cytotoxicity in HEK293 cells - 16 hour (AID 1224888). Note: nearly all actives have a fitted effect of over 35% in size. The procedure, abridged:
as §3

A short description of assay [13]: qHTS RealTime-Glo MT Cell Viability Assay in HepG2 cells - 0 hour (AID 1224889). Note: nearly all actives have a fitted effect of over 50% in size. Note: potency is the fitted concentration of half-maximal effect. The method in brief: as §4
Assay [14] can be described thus: A CellTox Green Cytotoxicity Assay to monitor cytotoxicity in HepG2 cells - 8 hour (AID 1224890). Note: nearly all actives have a fitted effect of over 45% in size. The method in brief:
as §1

The nature of assay [15]: qHTS assay to identify small molecule antagonists of the estrogen receptor alpha (ER-alpha) signaling pathway using the BG1 cell line in the presence of 0.1 nM 17-beta-estradiol - cell viability counter screen (AID 1259241). Note: nearly all actives have a fitted effect of over 40% in size. The procedure, abridged: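 Cells were plated and left 24 hr, compounds in DMSO were pinned in, 17beta-estradiol was added to 0.1 nM final, and after 22 hr CellTiter-Fluor reagent was added for 30 min before fluorescence was read.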

Assay [16] is described as follows: qHTS assay to identify small molecule antagonists of the androgen receptor (AR) signaling pathway using the MDA cell line in the presence of 0.5 nM R1881 - cell viability counter screen (AID 1259242). Note: nearly all actives have a fitted effect of over 45% in size. The procedure, abridged: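 R1881 at 0.5 nM final stimulated MDA-kb2 cells during 16 hr compound treatment at 37C. Cytotoxicity read: CellTiter-Fluor fluorescence after 30 min.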

For assay [17], the target named is Estrogen receptor (Homo sapiens) (UniProt P03372). Put plainly: qHTS assay to identify small molecule antagonists of the estrogen receptor alpha (ER-alpha) signaling pathway using the BG1 cell line in the presence of 0.1 nM 17-beta-estradiol (AID 1259244). Note: nearly all actives have a fitted effect of over 50% in size. The method in brief:
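VM7Luc4E2; 4xERE-luciferase; 0.1 nM E2 final; 22 h co-incubation, 37C; ONE-Glo luminescence after 30 min at room temperature.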

Assay [18] is described as follows: qHTS RealTime-Glo MT Cell Viability Assay in HepG2 cells - 32 hour (AID 1224877). Note: nearly all actives have a fitted effect of over 55% in size. The procedure, abridged:
as §4

The nature of assay [19]: qHTS assay to identify small molecule phospholipidosis (PLD) inducers (AID 1259344; active = well fitted curve in the direction sought with a large enough effect; an effect the other way counts as inactive or inconclusive). The method in brief: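 Phospholipidosis is scored by imaging LipidTOX-stained pits in HepG2 cells exposed to compound for 24 h at 37 C; pit counts and integrated intensities per well and per cell serve as outputs.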
For assay [20], the target named is Androgen receptor (Homo sapiens) (UniProt P10275). The experiment in a line: qHTS assay to identify small molecule antagonists of the androgen receptor (AR) signaling pathway using the MDA cell line in the presence of 0.5 nM R1881 (AID 1259243). Note: nearly all actives have a fitted effect of over 50% in size. The method in brief:
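We exposed MDA-kb2 cells to compounds under 0.5 nM R1881 stimulation for 16 hr at 37C and quantified MMTV-driven luciferase by luminescence.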

Values without a mark were called inactive. Records with an inconclusive call do not appear. Activity calls are given as the source filed them. Unless noted, calls come from the whole dose curve; as a rule, active = well fitted curve in the direction sought with a large enough effect in the repeat runs; inconclusive = weak or mixed curves; inactive = no such curve, though single readings can be large; an effect the other way counts as inactive or inconclusive.

Estrogen receptor (Homo sapiens), sequence (P03372 whole entry, looked up): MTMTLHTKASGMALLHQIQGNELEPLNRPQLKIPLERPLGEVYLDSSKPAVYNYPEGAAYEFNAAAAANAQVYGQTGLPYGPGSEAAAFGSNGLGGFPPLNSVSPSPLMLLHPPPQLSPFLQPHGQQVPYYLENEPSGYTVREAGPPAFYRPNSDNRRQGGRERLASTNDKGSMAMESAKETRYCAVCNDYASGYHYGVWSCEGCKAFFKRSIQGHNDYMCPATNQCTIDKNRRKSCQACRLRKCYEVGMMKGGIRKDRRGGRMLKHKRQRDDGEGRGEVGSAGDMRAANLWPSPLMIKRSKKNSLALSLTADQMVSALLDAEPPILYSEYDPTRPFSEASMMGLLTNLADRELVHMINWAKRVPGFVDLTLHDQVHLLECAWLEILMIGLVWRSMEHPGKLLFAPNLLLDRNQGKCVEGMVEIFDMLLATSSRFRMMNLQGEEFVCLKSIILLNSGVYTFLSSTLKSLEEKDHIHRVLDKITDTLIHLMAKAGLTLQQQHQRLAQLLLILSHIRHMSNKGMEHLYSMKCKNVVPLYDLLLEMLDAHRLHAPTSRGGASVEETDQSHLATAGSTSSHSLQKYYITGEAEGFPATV
Androgen receptor (Homo sapiens), sequence (P10275 whole entry, looked up): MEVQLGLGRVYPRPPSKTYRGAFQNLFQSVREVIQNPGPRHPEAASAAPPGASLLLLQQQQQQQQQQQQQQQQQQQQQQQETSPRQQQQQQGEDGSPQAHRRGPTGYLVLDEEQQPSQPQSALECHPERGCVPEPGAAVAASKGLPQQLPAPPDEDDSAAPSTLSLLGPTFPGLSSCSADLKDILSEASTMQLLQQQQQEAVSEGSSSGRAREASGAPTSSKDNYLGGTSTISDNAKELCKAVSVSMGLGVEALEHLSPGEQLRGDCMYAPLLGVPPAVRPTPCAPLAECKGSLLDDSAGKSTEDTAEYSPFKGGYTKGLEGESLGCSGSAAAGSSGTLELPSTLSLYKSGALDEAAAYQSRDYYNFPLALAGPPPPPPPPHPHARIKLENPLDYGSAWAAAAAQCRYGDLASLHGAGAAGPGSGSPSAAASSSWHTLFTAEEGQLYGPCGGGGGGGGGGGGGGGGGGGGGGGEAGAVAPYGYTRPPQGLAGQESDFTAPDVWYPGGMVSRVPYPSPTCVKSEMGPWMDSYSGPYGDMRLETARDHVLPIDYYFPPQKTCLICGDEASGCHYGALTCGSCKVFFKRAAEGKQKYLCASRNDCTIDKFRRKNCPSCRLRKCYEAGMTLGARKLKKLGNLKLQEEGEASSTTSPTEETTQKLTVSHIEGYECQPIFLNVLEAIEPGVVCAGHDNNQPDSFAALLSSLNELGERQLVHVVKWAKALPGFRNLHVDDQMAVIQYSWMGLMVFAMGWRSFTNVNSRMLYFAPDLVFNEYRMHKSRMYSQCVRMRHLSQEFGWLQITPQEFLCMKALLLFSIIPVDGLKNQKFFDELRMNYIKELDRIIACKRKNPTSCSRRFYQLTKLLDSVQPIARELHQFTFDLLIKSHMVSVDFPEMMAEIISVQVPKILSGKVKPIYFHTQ

For `CC1=C(O)C(=O)C(C)O1` (stereo not given), the Potency result in [1], in [2], in [3], in assay [4], in [5] and in assay [6] was “inactive” throughout. Besides, the Potency entry in assay [7], in assay [8], in assay [10], in [11], in assay [12] and in assay [13] was “inactive” each time. In addition, the Potency entry in assay [14] is “inactive”. The result in [9], in assay [15], in assay [16] and in assay [17] was inactive.
Consider `C=CCCCCCCCC`, for which the Potency entry in [1], in [2], in [5], in assay [6], in assay [7] and in [8] was “inactive” each time. Moreover, the Potency result in assay [10], in [11], in assay [12], in assay [13] and in assay [14] was “inactive” each time. Further, the compound was called inactive in [18], in assay [9], in [15] and in assay [16].
As for `CN(C)CCCO[C@@H]1[C@H]2OC(C)(C)O[C@H]2O[C@@H]1C(O)CO` (stereo not given in full), the Potency result in assay [1], in assay [2], in assay [4], in assay [5], in assay [6] and in assay [7] was “inactive” in each case. In addition, the Potency result in assay [8], in assay [10], in assay [12], in [13] and in assay [14] was “inactive” each time. Further, the compound was called inactive in assay [18], in [9], in assay [15], in assay [16], in assay [17] and in assay [19].
As for `Fc1ccccc1`, the Potency entry in [1], in [2], in assay [4], in assay [5], in assay [6] and in assay [7] was “inactive” each time. For the same compound, the Potency result in assay [8], in assay [10], in assay [12], in assay [13] and in assay [14] was “inactive” each time. For the same compound, the call in assay [18], in [9], in assay [15], in assay [16] and in assay [17] was inactive.
Regarding `CCOC(=O)CC1(C)OCC(C)O1` (stereo not given), the Potency entry in assay [1], in assay [2], in assay [4], in assay [5], in assay [6] and in [7] was “inactive” throughout. Also, the Potency result in assay [8], in [10], in [12], in assay [13] and in assay [14] was “inactive” throughout. Also, the compound was classed as inactive in assay [18], in assay [9], in assay [15] and in [17].
Consider `c1ccc(B(c2ccccc2)c2ccccc2)cc1`, for which the Potency entry in assay [1], in assay [2], in [4], in [5], in [6] and in assay [7] was “inactive” throughout. The Potency entry in assay [11], in assay [12], in [13] and in assay [14] was “inactive” throughout. The compound was called inactive in [18], in assay [9], in assay [15] and in assay [16].
For `c1ccc(-c2nn[nH]n2)cc1`, the Potency result in [1], in assay [2], in assay [4], in [5], in [7] and in [8] was “inactive” in each case. The Potency entry in [10], in assay [11], in assay [12], in assay [13] and in [14] was “inactive” in each case. Further, the compound was classed as inactive in assay [18], in assay [9], in [15], in [16] and in assay [17].
Turning to `CC1CCc2c(N3CCC(O)CC3)c(F)cc3c(=O)c(C(=O)O)cn1c23` (stereo not given), the Potency entry in [1], in [2], in assay [3], in assay [4], in assay [5] and in assay [6] was “inactive” throughout. Moreover, the Potency result in assay [7], in assay [8], in [10], in assay [11], in assay [12] and in assay [13] was “inactive” throughout. In addition, in assay [14], the Potency result is “inactive”. In addition, the compound was classed as inactive in [9], in assay [15], in assay [16], in [17] and in assay [19].
On to `CC(=O)CCc1ccc(OC(C)=O)cc1`, for which the Potency entry in assay [1], in assay [2], in [4], in [5], in assay [6] and in assay [7] was “inactive” throughout. Besides, the Potency result in [8], in [10], in assay [12], in [13] and in assay [14] was “inactive” throughout. The outcome in assay [18], in assay [9], in assay [15], in assay [16] and in assay [17] was inactive.
`Cc1ccc(C(=O)O)cc1[N+](=O)[O-]`: the Potency entry in [1], in assay [2], in [4], in assay [5], in assay [7] and in assay [8] was “inactive” each time. Besides, the Potency entry in assay [10], in assay [11], in [12], in assay [13], in [14] and in assay [20] was “inactive” each time. Further, the outcome in [18], in assay [9], in assay [15], in [16] and in assay [17] was inactive.
On to `OCC(O)CN1CCN(c2ccccc2)CC1` (stereo not given), for which the Potency result in assay [1], in assay [2], in [4], in assay [5], in [6] and in assay [7] was “inactive” each time. The Potency entry in [8], in [10], in [11], in assay [12], in assay [13] and in [14] was “inactive” each time. Further, the compound was called inactive in [18], in assay [9], in assay [15], in [16] and in [19].
As for `CCCCCCCCCCCCCCC(=O)NC(CO)CCCCCCCCCCCCCC` (stereo not given), the Potency result in [1], in assay [2], in assay [4], in assay [5], in assay [7] and in assay [8] was “inactive” throughout. Moreover, the Potency result in assay [10], in assay [11], in assay [12], in assay [13] and in assay [14] was “inactive” each time. Also, the call in assay [18], in assay [9], in assay [15] and in assay [16] was inactive.
Regarding `N#Cc1cscn1`, the Potency result in assay [1], in assay [2], in assay [4], in assay [5], in assay [7] and in assay [8] was “inactive” each time. Further, the Potency result in [10], in assay [11], in assay [12], in [13] and in assay [14] was “inactive” throughout. Besides, the compound was classed as inactive in [18], in [9], in [15] and in [16].
`C[C@]12CCC(=O)C=C1CC[C@H]1[C@@H]3CC[C@](O)(C(=O)CO)[C@@]3(C)C[C@H](O)[C@@]12F`: the Potency result in [1], in [2], in [5], in assay [6], in [7] and in [8] was “inactive” in each case. Further, the Potency entry in [10], in assay [11], in assay [12] and in [14] was “inactive” in each case. Moreover, the result in [18], in assay [9], in assay [15], in assay [16], in assay [17] and in assay [19] was inactive. For the same compound, the figures for the Potency in assay [4] and in assay [13] were 9.52 µM (active) and 2.13 µM (active), respectively.
Take `COc1cc2c(cc1OC)CN(C(=O)[C@H](C)N[C@@H](CCc1ccccc1)C(=O)O)[C@H](C(=O)O)C2`: the Potency result in assay [1], in assay [2], in assay [4], in [5], in [6] and in assay [7] was “inactive” each time. The Potency result in assay [10], in assay [11], in [12], in assay [13] and in assay [14] was “inactive” throughout. The compound was classed as inactive in [18], in assay [9], in assay [15], in [16] and in assay [17].
`OCC1CCC(CO)CC1` (stereo not given): the Potency result in assay [1], in assay [2], in assay [3], in assay [4], in [5] and in assay [6] was “inactive” throughout. For the same compound, the Potency result in assay [7], in assay [8], in [10], in [11], in assay [12] and in assay [13] was “inactive” throughout. Also, the Potency entry in [14] and in assay [20] was “inactive” throughout. For the same compound, the call in [9], in assay [15], in assay [16] and in assay [17] was inactive.

Source of the values: PubChem BioAssay (Tox21).
